# From PubChem BioAssay
# A selection: hits, their analogues and other compounds. The true share with any hit is near 2.8%.
# POLB inh – blocks human DNA polymerase beta activity; P06746; Pol beta primer extension/strand displacement, fluorescence kinetic; Potency, µM (titrated, usually from 114 µM), for inactives: top-dose activity change, negative = inhibition, most hits filed as inhibitors; 340,000 compounds, 1.3% hits; also: potency is read from the fitted curve at half-maximal effect; % is scaled to controls: 0 for no effect and ±100 for the full control effect
#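 Kinetic readout of DNA synthesis with strand displacement by Pol beta. Compound and 10 nM enzyme sit 15 min at room temperature; 50 nM substrate starts the reaction, read immediately and at 10 min.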
# POLH inh – DNA polymerase eta (human) inhibition; Potency, µM (titrated, usually from 114 µM), inactives show at the highest dose activity change, negative = inhibition, usual class: inhibitors; Q9Y253; recombinant Pol eta, fluorescent DNA replication assay; 390,000 compounds, 1.2% hits; also: potency is read from the fitted curve at half-maximal effect; % is scaled to controls: 0 for no effect and ±100 for the full control effect
# Target sequence (Q9Y253 whole entry, looked up): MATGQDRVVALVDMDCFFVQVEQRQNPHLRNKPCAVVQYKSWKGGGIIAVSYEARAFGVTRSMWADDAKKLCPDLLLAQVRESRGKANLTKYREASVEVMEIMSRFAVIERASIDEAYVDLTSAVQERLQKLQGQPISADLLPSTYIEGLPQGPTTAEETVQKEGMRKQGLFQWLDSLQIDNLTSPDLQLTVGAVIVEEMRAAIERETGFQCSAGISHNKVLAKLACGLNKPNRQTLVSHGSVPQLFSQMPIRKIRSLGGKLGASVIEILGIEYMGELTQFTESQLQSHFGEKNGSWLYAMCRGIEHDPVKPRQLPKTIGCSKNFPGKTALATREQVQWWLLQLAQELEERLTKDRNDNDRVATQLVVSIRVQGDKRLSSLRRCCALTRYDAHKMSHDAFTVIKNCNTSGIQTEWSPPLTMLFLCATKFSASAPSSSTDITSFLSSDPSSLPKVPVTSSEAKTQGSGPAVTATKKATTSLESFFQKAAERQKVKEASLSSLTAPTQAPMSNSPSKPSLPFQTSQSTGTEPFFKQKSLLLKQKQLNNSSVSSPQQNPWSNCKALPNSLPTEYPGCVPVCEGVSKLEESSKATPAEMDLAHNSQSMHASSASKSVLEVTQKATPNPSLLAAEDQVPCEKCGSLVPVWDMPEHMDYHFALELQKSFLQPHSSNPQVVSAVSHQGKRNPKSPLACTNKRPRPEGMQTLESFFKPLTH
#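 Pol eta (10 nM) was preincubated with compounds for 15 min at room temperature, after which fluorescent replication substrate (50 nM final) was added to start the reaction. Fluorescence was read kinetically at 0 and 10 min.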
# Pol iota inh – inhibitors of human DNA polymerase iota; Pol iota fluorescent replication assay, 10 min; Potency, µM (titrated, usually from 115 µM), for the others: at the top dose activity, negative = inhibition, hits mostly inhibitors; 390,000 compounds, 1% hits; AID 588590; also: potency is read from the fitted curve at half-maximal effect
#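 Pol iota at 10 nM preincubated 15 min with compounds at room temperature; reaction started with fluorescent substrate, 50 nM final. Fluorescence read kinetically at 0 and 10 min; buffer-only wells as negative control.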
# WRN helicase inh – blocks human WRN helicase. Q14191. WRN helicase unwinding, fluorescent forked duplex, kinetic. Potency, µM (doses to about 114 µM), for the others: at the highest dose activity change, negative = inhibition, hits mostly inhibitors. 360,000 compounds, 0.46% hits. AID 651768; also: potency is read from the fitted curve at half-maximal effect; % is scaled to controls: 0 for no effect and ±100 for the full control effect; nearly all actives have a fitted effect of over 55% in size
#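 WRN at 20 nM final preincubated with compound 15 min at room temperature; reaction started with 100 nM fluorophore/quencher forked duplex oligonucleotide and 2 mM ATP final. Unwinding followed kinetically by red fluorescence (ex 525, em 598 nm).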
# POLK inh – DNA polymerase kappa (human) inhibition. Q9UBT6. purified Pol kappa, fluorescent DNA synthesis assay, 10 min. Potency, µM (top dose mostly 107 µM), for inactives: at the top dose activity, negative = inhibition, actives largely listed as inhibitors. 400,000 compounds, 0.53% hits. AID 588579; also: potency is read from the fitted curve at half-maximal effect; % is scaled to controls: 0 for no effect and ±100 for the full control effect
#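 First, compounds were pin-transferred onto 10 nM Pol kappa. After 15 min at room temperature, substrate was added to 50 nM final. Fluorescence was then measured kinetically at 0 and 10 min.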
# PI5P4K alpha inh – inhibitors of human PI5P4K alpha; max response, %; 330,000 compounds, 1.2% hits; AID 652105; P48426; PI5P4Kalpha enzyme, ADP-Glo luminescence, 60 min; hits give low values; active = max response of -50% or lower; inconclusive = between -30% and -50%; inactive = -30% or higher; also: value at the top dose of about 77 µM; % is scaled to controls: 0 for no effect and ±100 for the full control effect
#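 Luminescence from ADP-Glo served as readout of PI5P4Kalpha activity in a qHTS format. Reaction: enzyme, substrate, compound, ATP at 5 microM final, 60 min at RT.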
# An asterisk follows results filed as active; ? = inconclusive; / = not tested or not shown; [ ] = remark or other dose. Unless noted, calls follow the shape of the dose curve; as a rule, active = well fitted curve in the direction sought with a large enough effect; inconclusive = small, poorly fitted or top-dose-only effect, or another doubt; inactive = no such curve, though single readings can be large; an effect the other way counts as inactive or inconclusive.
SMILES,POLB inh,POLH inh,Pol iota inh,WRN helicase inh,POLK inh,PI5P4K alpha inh
CNc1nc(-c2ccccc2)[n+](-c2ccc(C)cc2)s1,25%[57.1 µM],-22%,115%,50µM*,-5%,-99*
COc1ccc(NC(=O)COC(=O)c2cccc(S(=O)(=O)N(C)C)c2)cc1,-4%,-7%,35%,-5%,-5%,5
CC(=O)Oc1ccc2occ(-c3ccccc3)c2c1,56µM*,-10%,-14%,-12%,-10%,3
Cc1ccccc1/C=N/n1c(-c2cc(-c3ccccc3)n[nH]2)n[nH]c1=S,?,-2%,3%,-25%,0%,-22
Cc1cc(N2C(=O)C(O)=C(C(=O)c3cc4ccccc4o3)C2c2cccc(Br)c2)no1 (stereo unspecified),?,-19%,12%,-6%,-2%,-53*
c1cc2c3c(c1)CCC[N+]3(C1CCCCC1)CCC2,/,/,27%,/,-14%,/
Cc1cccc(NC(=O)CSc2nc3c(oc4ccccc43)c(=O)n2-c2ccccc2)c1C,0%,-11%,21%,/,-20%,/
CCOc1ccc2nc(Cl)c(C3CC(c4ccc(C)cc4)=NN3C(=O)CCCC(=O)O)cc2c1 (stereo unspecified),22µM*,?,18%,/,-22%,/
CC1(C(=O)O)CCCN1C(=O)c1ccc(Cl)cc1Cl (stereo unspecified),/,/,/,-8%,/,7
CCN(CC)S(=O)(=O)c1ccc(N2CCOCC2)c(NC(=O)CC23CC4CC(CC(Br)(C4)C2)C3)c1,-16%,-21%,17%,-1%,-5%,3
Cc1cc(O)c(C(C)C)cc1N=Cc1ccccc1[N+](=O)[O-],/,-23%,20µM*,-22%,-6%,-4
Cc1cc2oc(C(=O)Nc3ccc(S(=O)(=O)Nc4ncccn4)cc3)c(C)c2cc1Cl,-2%,1%,9%,-19%,-17%,2
O=C(COc1ccccc1[N+](=O)[O-])N/N=C/C=C/c1ccco1,?,?,?,-6%,-36%,-24
CN(CC(=O)Nc1n[nH]c(=S)s1)S(=O)(=O)c1cccc2cccnc12,-1%,8%,?,0%,1%,-57*
COc1ccccc1C=CC(=O)C=Cc1ccccc1OC,/,?,?,-5%,-17%,34
CCc1cccc(NC(=O)c2oc3ccc4c(c3c2C)C(=O)CC(C)(C)O4)c1,1%,-13%,23%,/,-3%,/
CCOc1ccc(-c2cc3c(=O)n(CC(=O)Nc4cc(F)ccc4C)ccn3n2)cc1,0%,0%,12%,/,0%[60.1 µM],/
Cc1ccc(-c2csc3ncnc(SCC(=O)O)c23)cc1,16%,0%,57%,-6%,7%,-70*
O=C1COc2ccc(C(=O)COC(=O)/C=C/c3ccco3)cc2N1,/,?,45µM*,-13%,?,?
Cc1sc(-n2cccc2)c(C(=O)O)c1C,?,89µM*,?,-24%[57.1 µM],-32%,/
Cc1ccc(NC(=O)C(C)OC(=O)c2nc(Cl)ccc2Cl)cc1S(=O)(=O)N1CCOCC1 (stereo unspecified),/,?,?,-4%[11.6 µM],-30%,?
Cc1ccc(S(=O)(=O)N2CCOCC2)cc1NC(=O)CN(C)CC(=O)Nc1cccc(F)c1,/,-8%,/,8%,/,-1
CCOC(=O)C1=C(C)N(CCCCCC(=O)O)C(=O)NC1c1ccc(Cl)cc1 (stereo unspecified),12%,-22%,6%,0%,5%,-7
CC1(NC(=O)CCc2nc3ccccc3c(=O)[nH]2)CCS(=O)(=O)C1 (stereo unspecified),64%,-6%,31%,12%,-4%,-3
CSCCC(C(=O)Nc1c(C)cccc1C)N1CCN(c2ccc(C(F)(F)F)cn2)CC1 (stereo unspecified),/,/,/,3%,/,14
SMILES,POLB inh,POLH inh,Pol iota inh,WRN helicase inh,POLK inh,PI5P4K alpha inh
O=C(Nc1nc(-c2ccccc2)cs1)c1ccccc1NS(=O)(=O)c1ccc(F)cc1,45µM*,50µM*,-25%,-4%[11.6 µM],-12%,-16
O=C(CN1CCN(S(=O)(=O)c2cccs2)CC1)N1CCCCC1,/,-15%,23%,-10%,3%,-6
CCOC(=O)/C=C1/SCC(=O)N1CC(=O)c1ccc[nH]1,/,?,22µM*,1%,-29%,?
CSc1ccc(-c2nc3ccc(C)cn3c2Nc2ccccc2C)cc1,40%,-16%,29%,/,3%,/
CCC(C(=O)C(C)C(O)C(C)CCc1ccc(C)c(O)c1C(=O)O)C1OC(CC)(C2CC[C@@](O)(CC)C(C)O2)CC1C (stereo partly specified),/,/,/,/,-9%[60.1 µM],/
CC[C@H](C)C(C(=O)N1CCN(C(=O)OC(C)(C)C)CC1)n1cc(C(Cc2ccc(O)cc2)NC(=O)OC(C)(C)C)nn1 (stereo partly specified),20%,-16%,6%,8%,18%,15
COc1ccccc1-c1nnc(C2CCN(C(=O)c3cccc(Cl)c3)CC2)o1,-1%,-19%,-12%,/,-10%,/
CCCCNC(=O)C1CCN(c2nc3ccc(C)cc3[nH]2)CC1,14%,-1%,18%,/,-4%[60.1 µM],/
CCOC(=O)Cc1[nH]nc2c1C(C1C=CCCC1)C(C#N)=C(N)O2 (stereo unspecified),?,?,?,-18%,-5%,-51*
O=C(COc1ccccc1C(=O)Nc1ccccc1)Nc1cccc(Br)c1,/,/,20%,/,-8%,/
CCCCNC(=O)CSc1nnc(Cc2ccc(Cl)c(Cl)c2)c(=O)[nH]1,-10%,12%,?,-7%,89µM*,-27
CC(C)N=c1scc(-c2cccs2)n1/N=C/c1ccc(O)c(O)c1O,2.2µM*,?,?,?,?,-60*
Cc1nc2ccccc2n1CCc1nc2c3ccccc3nc(SCC(=O)NCc3ccco3)n2n1,40µM*,?,?,-27%,-7%,8
CCOC(=O)c1c(C)oc2nc(C)nc(NCc3ccccc3OC)c12,4%,-23%,30%,/,-2%,/
C/C(=N\NC(=O)c1cc(O)ccc1O)c1cccc(NC(=O)c2ccc(Cl)cc2)c1,45µM*,22µM*,20µM*,40µM*,50µM*,-82*
COc1ccc(S(=O)(=O)c2c(SC)nn(CC(=O)Nc3ccc(C)c(Cl)c3)c2N)cc1,-27%,-25%,19%,/,-6%,/
CCc1ccc(C(=O)Cn2ncc(Cl)c(Cl)c2=O)cc1,50µM*,?,?,-10%[11.6 µM],-17%,?
Oc1c(Cl)cc(Cl)cc1/C=C/c1ccc2cccc(O)c2n1,28µM*,-28%,23%,-23%,-15%,-3
COc1ccc(-c2nnc(SCC(=O)NCc3ccco3)o2)cc1,-18%,0%,-2%,-6%[57.1 µM],-4%,/
CC[N+](C)(C)c1ccc(/C=C/c2ccc3ccccc3n2)cc1,/,/,-18%,/,-24%,/
CN1C(=O)/C(=C/c2ccc(-c3ccccc3[N+](=O)[O-])o2)SC1=Nc1ccc(Cl)c(C(=O)O)c1,14µM*,20µM*,?,56µM*,?,-60*
Cc1ccccc1Nc1nnc(SCC(=O)Nc2ccccc2[N+](=O)[O-])s1,0%,1%,106%,-9%,-10%,?
COc1ccccc1NC(=O)CSc1nc(O)cc(=O)n1-c1ccccc1OC,?,-5%,40µM*,-24%,-37%,/
COc1ccc(/C=C2/SC(=S)N(CC(=O)O)C2=O)cc1OCc1ccc(Cl)cc1,?,?,-1%,56µM*,-4%,-12
